Laboratory results published in PubChem BioAssay (NCATS).
Records with an inconclusive call do not appear. Calls of active or inactive are those of the source. Unless noted, the call rests on the fitted dose curve.

Columns and labels:
[1] = Inducers of the Endoplasmic Reticulum Stress Response (ERSR) in human glioma: Validation (AID 504836; active means well fitted curve in the direction sought with a large enough effect; an effect the other way counts as inactive or inconclusive); conditions: human glioma cells, ER stress response reporter; series mostly up to 38.3 µM
Method in brief: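 Stably transfected U87-MG glioma cells carrying a GRP78-based luciferase sensor; 16 h compound incubation. Luminescence end-point read 10 min after Bright-Glo addition at room temperature.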

[2] = qHTS for Inhibitors of the Functional Ribonucleoprotein Complex (vRNP) of Lassa (LASV) Arenavirus: LASV Primary Screen - GLuc reporter signal (AID 1347082; calls by dose curve; tested in HEK293 reporter line; further: nearly all actives have a fitted effect of over 60% in size); conditions: LASV minigenome vRNP, Gaussia luciferase reporter; series mostly up to 57.5 µM
[3] = qHTS for Inhibitors of the Functional Ribonucleoprotein Complex (vRNP) of Lassa (LASV) Arenavirus: Viability assay - alamar blue signal for LASV Primary Screen (AID 1347083; calls by dose curve; tested in HEK293 reporter line; further: nearly all actives have a fitted effect of over 80% in size); conditions: cell viability, alamar blue fluorescence (LASV minigenome counter-screen); series mostly up to 57.5 µM
[4] = qHTS for Inhibitors of the Functional Ribonucleoprotein Complex (vRNP) of Lymphocytic Choriomeningitis Arenaviruses (LCMV): Viability assay - alamar blue signal for LCMV Primary Screen (AID 1347085; calls by dose curve; tested in HEK293 reporter line; further: nearly all actives have a fitted effect of over 80% in size); conditions: alamar blue viability counter-screen, LCMV vRNP screen cells; series mostly up to 57.5 µM
[5] = molecular target: Nucleoprotein (Lymphocytic choriomeningitis virus (strain Armstrong)) (UniProt P09992); assay: qHTS for Inhibitors of the Functional Ribonucleoprotein Complex (vRNP) of Lymphocytic Choriomeningitis Arenaviruses (LCMV): LCMV Primary Screen - GLuc reporter signal (AID 1347086); conditions: LCMV minigenome vRNP cell assay, Gaussia luciferase reporter; series mostly up to 57.5 µM; further: nearly all actives have a fitted effect of over 70% in size
[6] = molecular target: Arylsulfatase A (Homo sapiens) (UniProt P15289); assay: qHTS screen for enhancers of Arylsulfatase A (ASA1): LOPAC Validation Assay (AID 720538; active means well fitted curve in the direction sought with a large enough effect; an effect the other way counts as inactive or inconclusive); conditions: ASA enzyme activity, LOPAC qHTS enhancer assay; series mostly up to 57.5 µM
Method in brief: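 Read-out: fluorescence at Ex=525/Em=598 nm after 1N NaOH final stop. Patient fibroblasts carrying ASA-I179S had 48h compound exposure, then 14h room-temperature pNCS hydrolysis (0.5mM final) in lysis buffer. Signal increase = enhanced activity.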

[7] = molecular target: Ubiquitin carboxyl-terminal hydrolase 1 (Homo sapiens) (UniProt O94782); assay: Inhibitors of USP1/UAF1: Pilot qHTS (AID 504865; active means well fitted curve in the direction sought with a large enough effect; an effect the other way counts as inactive or inconclusive;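 further: rhodamine fluorescence freed from ubiquitin-rhodamine substrate followed over time; top concentration of the series differs between compounds; nearly all actives have a fitted effect of over 35% in size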); conditions: purified USP1/UAF1, Ub-rhodamine cleavage fluorescence; series mostly up to 114 µM
Method in brief: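 1nM USP1/UAF1 + cpd, 15 min RT; start w/ Ub-Rho 150nM final; kinetic FL 480/540 nm, 6 reads q60 s. Buffer 50mM HEPES pH 7.8, 0.5mM EDTA, 1mM TCEP, 0.01% Tween-20, 0.1 mg/ml BSA.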

Measured: Potency

Chain of Nucleoprotein (Lymphocytic choriomeningitis virus (strain Armstrong)) (P09992 whole entry, looked up): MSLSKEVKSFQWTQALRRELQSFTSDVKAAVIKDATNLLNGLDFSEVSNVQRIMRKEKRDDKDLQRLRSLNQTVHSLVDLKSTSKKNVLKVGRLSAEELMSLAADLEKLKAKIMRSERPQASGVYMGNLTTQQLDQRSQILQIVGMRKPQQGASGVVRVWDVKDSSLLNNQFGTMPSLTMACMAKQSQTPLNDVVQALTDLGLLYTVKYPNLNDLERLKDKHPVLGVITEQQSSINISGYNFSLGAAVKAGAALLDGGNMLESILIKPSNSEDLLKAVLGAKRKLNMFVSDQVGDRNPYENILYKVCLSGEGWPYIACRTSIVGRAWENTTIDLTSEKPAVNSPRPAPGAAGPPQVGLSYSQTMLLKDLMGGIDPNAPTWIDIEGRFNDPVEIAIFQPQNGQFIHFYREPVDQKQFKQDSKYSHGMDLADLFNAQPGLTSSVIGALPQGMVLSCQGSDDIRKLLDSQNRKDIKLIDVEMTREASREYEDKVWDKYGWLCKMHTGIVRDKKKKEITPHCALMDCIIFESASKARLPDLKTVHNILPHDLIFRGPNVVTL
Chain of Arylsulfatase A (Homo sapiens) (P15289 whole entry, looked up): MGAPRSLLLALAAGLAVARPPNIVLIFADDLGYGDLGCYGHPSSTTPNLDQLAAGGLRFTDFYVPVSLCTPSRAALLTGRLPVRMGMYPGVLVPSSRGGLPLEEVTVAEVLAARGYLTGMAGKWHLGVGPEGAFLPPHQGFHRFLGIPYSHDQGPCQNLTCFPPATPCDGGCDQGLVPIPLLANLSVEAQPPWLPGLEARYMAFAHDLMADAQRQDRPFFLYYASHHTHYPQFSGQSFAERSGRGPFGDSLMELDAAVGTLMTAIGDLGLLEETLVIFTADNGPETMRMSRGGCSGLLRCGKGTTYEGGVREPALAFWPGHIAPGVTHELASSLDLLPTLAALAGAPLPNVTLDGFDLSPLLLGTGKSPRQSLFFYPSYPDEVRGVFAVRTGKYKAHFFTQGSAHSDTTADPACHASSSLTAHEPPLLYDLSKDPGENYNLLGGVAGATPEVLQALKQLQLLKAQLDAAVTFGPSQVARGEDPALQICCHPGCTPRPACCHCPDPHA
Chain of Ubiquitin carboxyl-terminal hydrolase 1 (Homo sapiens) (O94782 whole entry, looked up): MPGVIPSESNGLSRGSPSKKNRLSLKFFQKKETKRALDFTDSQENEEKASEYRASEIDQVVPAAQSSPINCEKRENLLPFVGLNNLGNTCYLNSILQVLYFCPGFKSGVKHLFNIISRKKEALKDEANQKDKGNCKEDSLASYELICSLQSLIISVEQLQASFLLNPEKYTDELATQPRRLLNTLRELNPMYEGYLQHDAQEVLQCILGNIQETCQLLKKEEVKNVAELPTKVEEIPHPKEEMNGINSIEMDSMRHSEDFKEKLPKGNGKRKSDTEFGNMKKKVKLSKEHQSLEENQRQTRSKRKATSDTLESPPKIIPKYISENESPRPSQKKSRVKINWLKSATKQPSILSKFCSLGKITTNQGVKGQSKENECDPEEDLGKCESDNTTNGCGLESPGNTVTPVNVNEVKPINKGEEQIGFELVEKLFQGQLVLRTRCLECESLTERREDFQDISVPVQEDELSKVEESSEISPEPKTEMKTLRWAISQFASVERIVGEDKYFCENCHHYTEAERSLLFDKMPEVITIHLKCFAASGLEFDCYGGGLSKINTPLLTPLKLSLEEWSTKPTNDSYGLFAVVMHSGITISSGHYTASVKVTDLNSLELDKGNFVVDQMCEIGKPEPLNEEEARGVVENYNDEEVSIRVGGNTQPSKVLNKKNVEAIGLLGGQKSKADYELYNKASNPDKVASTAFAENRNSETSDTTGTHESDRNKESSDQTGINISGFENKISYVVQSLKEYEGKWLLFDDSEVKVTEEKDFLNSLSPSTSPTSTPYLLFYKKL

CC1CC2C3CCC4=CC(=O)C=C[C@]4(C)[C@@]3(F)[C@@H](O)C[C@]2(C)[C@@]1(O)C(=O)CO (some centres not stated)
not listed: [6] | [7]
inactive: all other assays above

C#CC(N)CCC(=O)O (configuration not stated)
not listed: [6] | [7]
inactive: all other assays above

CC(N)(Cc1ccc(O)cc1)C(=O)O (configuration not stated)
not listed: [6] | [7]
inactive: all other assays above

CN1CC(O)C(O)C(O)C1CO (configuration not stated)
not listed: [6] | [7]
inactive: all other assays above

Clc1ccc(N2CCN(Cc3cc4ccccn4n3)CC2)cc1
not listed: [6] | [7]
inactive: all other assays above

O=[N+]([O-])c1ccc(CSc2ncnc3c2ncn3[C@@H]2O[C@H](CO)[C@@H](O)[C@H]2O)cc1
not listed: [6] | [7]
inactive: all other assays above

O=c1ccn([C@@H]2O[C@H](COP(=O)(O)OP(=O)(O)O)[C@@H](O)[C@H]2O)c(=O)[nH]1
not listed: [6] | [7]
inactive: all other assays above

Cc1nc2n(c(=O)c1CCN1CCC(c3noc4cc(F)ccc34)CC1)CCCC2O (configuration not stated)
not listed: [6] | [7]
inactive: all other assays above

Nc1nc2c(cnn2CCc2ccccc2)c2nc(-c3ccco3)nn12
not listed: [6] | [7]
inactive: all other assays above

COc1ccc2cc([S+]([O-])Cc3ncc(C)c(OC)c3C)nc2c1
not listed: [6] | [7]
inactive: all other assays above

c1ccc(C(NCc2cccnc2)(c2ccccc2)c2ccccc2)cc1
not listed: [6] | [7]
inactive: all other assays above

CO/S(=N\S(=O)(=O)c1ccc(Cl)cc1)c1ccc([N+](=O)[O-])cc1 (configuration not stated)
not listed: [6] | [7]
inactive: all other assays above

COc1ccc(CCn2nnnc2C2(c3ccc(C)cc3)CC2)cc1
not listed: [6] | [7]
inactive: all other assays above

O=c1[nH]c(=S)[nH]c(-c2ccccc2)c1Cc1c(O)ccc2ccccc12
not listed: [6] | [7]
inactive: all other assays above

Nc1nc(Nc2ccccc2)nc2c1ncn2[C@@H]1O[C@H](CO)[C@@H](O)[C@H]1O
not listed: [6] | [7]
inactive: all other assays above

CCc1c(C(=O)NCCc2ccc(N3CCCCC3)cc2)[nH]c2ccc(Cl)cc12
not listed: [6] | [7]
inactive: all other assays above

N[C@H](C(=O)O)[C@H](Cc1ccccc1)C(=O)O
not listed: [6] | [7]
inactive: all other assays above

CCCCC#Cc1nc(NC)c2ncn([C@@H]3O[C@H](CO)[C@@H](O)[C@H]3O)c2n1
not listed: [6] | [7]
inactive: all other assays above

CN(C)c1ccc(/C=C2\C(=O)Nc3ccccc32)cc1
not listed: [6] | [7]
inactive: all other assays above

CCCn1c(=O)c(C)cn2nc(N)nc12
not listed: [6] | [7]
inactive: all other assays above

COc1ccc2c(c1)CCC1C2CC[C@@]2(C)C1CC[C@@H]2NCCCCCCN1C(=O)CCC1=O (some centres not stated)
not listed: [6] | [7]
inactive: all other assays above

Oc1cc2c(c(Cl)c1O)CCNCC2c1ccccc1 (configuration not stated)
not listed: [6] | [7]
inactive: all other assays above

OC[C@H]1O[C@H](n2cnc3c(N[C@H]4CCC[C@@H]4O)ncnc32)[C@H](O)[C@@H]1O
not listed: [6] | [7]
inactive: all other assays above

C=CC(C)=C[C@@]1(C)SC(=O)C(C)=C1O
not listed: [6] | [7]
inactive: all other assays above

CC(=O)SC1CC2=CC(=O)CC[C@]2(C)C2CC[C@@]3(C)C(CC[C@@]34CCC(=O)O4)C12 (some centres not stated)
not listed: [6] | [7]
inactive: all other assays above

CN1Cc2sccc2C(c2ccc(O)c(O)c2)C1 (configuration not stated)
not listed: [6] | [7]
inactive: all other assays above

CSc1nc(N)c2ncn([C@@H]3O[C@H](COP(=O)(O)OP(=O)(O)OP(=O)(O)O)[C@@H](O)[C@H]3O)c2n1
not listed: [6] | [7]
inactive: all other assays above

Cn1ncc(S(=O)(=O)Cc2ccccc2)c(Br)c1=O
not listed: [6] | [7]
inactive: all other assays above

CNc1ncnc2c1ncn2[C@@H]1O[C@H](CO)[C@@H](O)[C@H]1O
not listed: [6] | [7]
inactive: all other assays above

Nc1ncnc2c1ncn2[C@@H]1O[C@H](COP(=O)(O)OP(=O)(O)OP(=O)(O)OP(=O)(O)OC[C@@H]2O[C@H](n3cnc4c(N)ncnc43)[C@@H](O)[C@H]2O)[C@@H](O)[C@H]1O
not listed: [6] | [7]
inactive: all other assays above

CCN(CC)CCNC(=O)c1ccc(NS(C)(=O)=O)cc1
not listed: [6] | [7]
inactive: all other assays above

CCCCCCC(=O)OC1CC(C)(C)NC(C)(C)C1
not listed: [7]
inactive: all other assays above

CSc1nc(N)c2ncn([C@@H]3O[C@H](COP(=O)(O)OP(=O)(O)O)C(O)[C@H]3O)c2n1 (some centres not stated)
not listed: [6] | [7]
inactive: all other assays above

CCCCCCCCc1ccc(-c2ccc(C(=O)O)cc2)cc1
not listed: [6] | [7]
inactive: all other assays above

Nc1nc(SCc2ccc([N+](=O)[O-])cc2)c2ncn([C@@H]3O[C@H](CO)[C@@H](O)[C@H]3O)c2n1
not listed: [6] | [7]
inactive: all other assays above

CN1C2CC(OC(=O)[C@H](CO)c3ccccc3)CC1C1OC12 (some centres not stated)
not listed: [6]
inactive: all other assays above
